In PubChem BioAssay (EPA / NIEHS):
Results filed as inconclusive are left out. More than one record can exist for a structure, and the calls need not agree. Calls of active or inactive are those of the source. How the source made its calls, unless noted: active means hit-call score of the fitted dose curve at least 0.9, where 1 is the maximum; inactive means score below 0.9.

Legend:
[1] = ATG_NFI_CIS: Attagene CIS-FACTORIAL HepG2 Assay for human Nuclear Factor I (NFI) (AID 2282989); conditions: HepG2 cis-regulatory reporter, NFI response element transcription; actives raise or lower the signal
In short: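 Read-out: reporter mRNA via RT-PCR plus capillary electrophoresis with fluorescence detection. Transiently transfected HepG2 (endogenous TF activity on cis promoters), 24 h compound exposure; gain or loss of signal fitted against DMSO.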

[2] = ATG_NRF2_ARE_CIS: Attagene CIS-FACTORIAL HepG2 Assay for human Nuclear Factor Erythroid 2 Related Factor 2 (NFR2) response to Antioxidant Response Elements (ARE) (AID 2282992); conditions: HepG2 Attagene ARE/NRF2 reporter, transcription factor activity; actives raise or lower the signal;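 on AC50: reporter mRNA level measured by RT-PCR and capillary electrophoresis fluorescence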
In short: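 Endogenous transcription factor activity in human liver HepG2 cells is tracked via a cis-element-driven reporter within a multiplexed set. mRNA induction is read by RT-PCR and capillary electrophoresis after 24 h, with DMSO as baseline.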

[3] = ATG_Oct_MLP_CIS: Attagene CIS-FACTORIAL HepG2 Assay for human Octamer-Binding Transcription Factor (Oct) (AID 2282993); conditions: HepG2 Attagene cis-factorial Oct reporter, mRNA; actives raise or lower the signal
In short: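 Read-out: reporter mRNA via RT-PCR plus capillary electrophoresis of 6-FAM-labelled fragments. Transiently transfected HepG2, 24 h exposure, endogenous TF activity on cis elements. Gain or loss of signal fitted relative to DMSO.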

[4] = molecular target: Cellular tumor antigen p53 (Homo sapiens) (UniProt P04637); test: ATG_p53_CIS: Attagene CIS-FACTORIAL HepG2 Assay for human p53 Transcription Factor (AID 2282994); conditions: HepG2 p53 cis-element reporter, Attagene mRNA; actives raise or lower the signal
Cellular tumor antigen p53 (Homo sapiens), sequence (P04637 whole entry, looked up, the tested form may be a part): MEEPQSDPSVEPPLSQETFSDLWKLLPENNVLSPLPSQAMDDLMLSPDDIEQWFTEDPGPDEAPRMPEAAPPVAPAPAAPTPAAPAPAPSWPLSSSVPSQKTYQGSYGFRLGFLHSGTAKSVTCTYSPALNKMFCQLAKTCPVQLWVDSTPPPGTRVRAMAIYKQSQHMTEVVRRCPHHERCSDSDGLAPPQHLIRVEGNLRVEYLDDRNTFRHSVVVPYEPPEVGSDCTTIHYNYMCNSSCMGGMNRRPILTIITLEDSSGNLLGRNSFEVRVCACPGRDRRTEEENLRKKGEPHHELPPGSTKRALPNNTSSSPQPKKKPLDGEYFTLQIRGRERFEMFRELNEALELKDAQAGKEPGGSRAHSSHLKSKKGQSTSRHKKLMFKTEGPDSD
In short: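 Steps: transfect HepG2 with multiplexed cis reporter constructs; dose chemicals 24 h; extract RNA, reverse-transcribe, PCR-amplify reporter sequences; FAM-label, HpaI-digest, resolve fragments by CE. Activity fitted both directions relative to DMSO.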

[5] = BSK_3C_TissueFactor: BioMAP Diversity Plus: 3C Assay for Tissue Factor Biomarker Activity (AID 2282997); conditions: BioMAP 3C HUVEC, tissue factor biomarker readout; actives raise or lower the signal
In short: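 HUVEC, 3C system, 24 h post-dose; Tissue Factor by ELISA; bidirectional fit vs DMSO baseline.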

[6] = BSK_3C_uPAR: BioMAP Diversity Plus: 3C Assay for Urokinase-type plasminogen activator receptor (uPAR) Biomarker Activity (AID 2282998); conditions: BioMAP 3C HUVEC, uPAR biomarker ELISA; actives raise or lower the signal
In short: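 HUVEC primary cells; 24 h post-dose; uPAR by ELISA; gain or loss of signal fitted bidirectionally vs DMSO baseline.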

[7] = BSK_3C_VCAM1: BioMAP Diversity Plus: 3C Assay for Vascular cell adhesion molecule 1 (VCAM1) Biomarker Activity (AID 2282999); conditions: BioMAP 3C HUVEC, VCAM1 ELISA, cytokine-stimulated; actives raise or lower the signal
In short: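 Vascular primary endothelium (human umbilical vein) was exposed to chemicals and assayed 24 h later. VCAM-1 levels came from ELISA, with DMSO serving as baseline for bidirectional fitting.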

[8] = BSK_4H_Eotaxin3: BioMAP Diversity Plus: 4H Assay for Eotaxin 3 Biomarker Activity (AID 2283000); conditions: primary human endothelial cells (HUVEC); actives raise or lower the signal
In short: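 Readout is Eotaxin-3 (CCL26) level by ELISA in primary human umbilical vein endothelial cells harvested 24 h after chemical exposure; activity fitted in both directions against DMSO control.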

[9] = molecular target: human Peroxisome Proliferator-activated Receptor alpha (PPARa), PPARA (gene 5465) (UniProt Q07869); test: ATG_PPARa_TRANS: Attagene TRANS-FACTORIAL HepG2 Assay for human Peroxisome Proliferator-activated Receptor alpha (PPARa) (AID 2283001; active means hit-call score of the fitted dose curve at least 0.9, where 1 is the maximum)
human Peroxisome Proliferator-activated Receptor alpha (PPARa), PPARA (gene 5465), sequence (Q07869 whole entry, looked up, the tested form may be a part): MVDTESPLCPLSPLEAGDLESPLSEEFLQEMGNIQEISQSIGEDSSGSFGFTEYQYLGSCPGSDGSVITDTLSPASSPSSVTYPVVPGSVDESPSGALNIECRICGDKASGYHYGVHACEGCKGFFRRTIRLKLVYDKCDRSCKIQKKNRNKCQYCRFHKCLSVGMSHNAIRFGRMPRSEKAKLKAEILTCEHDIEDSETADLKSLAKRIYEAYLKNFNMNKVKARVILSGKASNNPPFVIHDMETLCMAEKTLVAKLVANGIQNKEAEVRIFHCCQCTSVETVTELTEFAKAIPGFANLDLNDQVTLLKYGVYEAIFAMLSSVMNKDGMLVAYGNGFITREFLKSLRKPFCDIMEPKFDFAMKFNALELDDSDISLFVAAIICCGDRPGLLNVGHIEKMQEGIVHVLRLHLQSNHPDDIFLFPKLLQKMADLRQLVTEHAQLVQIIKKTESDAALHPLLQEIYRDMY
In short: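 Exposure: 24 h, transiently transfected HepG2 cells. Endpoint: GAL4-UAS reporter mRNA, RT-PCR with capillary electrophoresis fluorescence. Baseline: DMSO; increases fitted.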

[10] = molecular target: human Peroxisome Proliferator-activated Receptor delta (PPARd), PPARD (gene 5467) (UniProt Q03181); test: ATG_PPARd_TRANS: Attagene TRANS-FACTORIAL HepG2 Assay for human Peroxisome Proliferator-activated Receptor delta (PPARd) (AID 2283002; active means hit-call score of the fitted dose curve at least 0.9, where 1 is the maximum)
human Peroxisome Proliferator-activated Receptor delta (PPARd), PPARD (gene 5467), sequence (Q03181 whole entry, looked up, the tested form may be a part): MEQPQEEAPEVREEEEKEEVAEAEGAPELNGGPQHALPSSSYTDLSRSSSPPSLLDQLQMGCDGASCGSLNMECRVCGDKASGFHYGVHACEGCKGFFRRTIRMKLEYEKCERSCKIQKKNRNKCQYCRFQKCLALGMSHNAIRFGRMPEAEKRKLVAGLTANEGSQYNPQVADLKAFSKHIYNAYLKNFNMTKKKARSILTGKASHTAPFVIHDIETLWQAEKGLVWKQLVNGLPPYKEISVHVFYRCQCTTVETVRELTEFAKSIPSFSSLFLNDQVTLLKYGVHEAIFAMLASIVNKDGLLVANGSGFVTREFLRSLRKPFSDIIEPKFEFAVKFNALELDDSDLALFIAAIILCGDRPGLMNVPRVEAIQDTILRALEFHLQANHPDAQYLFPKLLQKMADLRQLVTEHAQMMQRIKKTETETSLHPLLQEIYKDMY
In short: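 Measured quantity: GAL4-UAS reporter transcript induction in HepG2 after 24 h chemical dosing, with NR-Gal4 chimeras supplied by transient transfection. Detection by RT-PCR and capillary electrophoresis; upward fit against DMSO.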

[11] = read-out: Intercellular Adhesion Molecule 1 (ICAM1), ICAM1 (gene 3383); test: BSK_3C_ICAM1: BioMAP Diversity Plus: 3C Assay for Intercellular Adhesion Molecule 1 (ICAM1) Biomarker Activity (AID 2283003); conditions: primary human endothelial cells (HUVEC); actives raise or lower the signal
In short: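 Using DMSO as baseline, bidirectional curve fitting was applied to ICAM-1 ELISA signals from HUVEC in the 3C system, measured 24 h after compound addition.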

[12] = BSK_3C_Proliferation: Cell Proliferation Assessment in the BioMAP Diversity Plus: 3C Assay (AID 2283006); conditions: primary human endothelial cells (HUVEC);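 on AC50: potency may reflect either rise or fall in cell number versus DMSO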
In short: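 Measured here: sulforhodamine B (0.1%) staining of TCA-fixed sub-confluent umbilical vein endothelial cultures 48 h post-dosing, absorbance 560 nm. DMSO served as negative control and baseline; both signal gain and loss were modelled.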

[13] = molecular target: Peroxisome proliferator-activated receptor gamma (Homo sapiens) (UniProt P37231); test: ATG_PPARg_TRANS: Attagene TRANS-FACTORIAL HepG2 Assay for human Peroxisome Proliferator-activated Receptor-gamma (PPARg) (AID 2283007; active means hit-call score of the fitted dose curve at least 0.9, where 1 is the maximum)
Peroxisome proliferator-activated receptor gamma (Homo sapiens), sequence (P37231 whole entry, looked up, the tested form may be a part): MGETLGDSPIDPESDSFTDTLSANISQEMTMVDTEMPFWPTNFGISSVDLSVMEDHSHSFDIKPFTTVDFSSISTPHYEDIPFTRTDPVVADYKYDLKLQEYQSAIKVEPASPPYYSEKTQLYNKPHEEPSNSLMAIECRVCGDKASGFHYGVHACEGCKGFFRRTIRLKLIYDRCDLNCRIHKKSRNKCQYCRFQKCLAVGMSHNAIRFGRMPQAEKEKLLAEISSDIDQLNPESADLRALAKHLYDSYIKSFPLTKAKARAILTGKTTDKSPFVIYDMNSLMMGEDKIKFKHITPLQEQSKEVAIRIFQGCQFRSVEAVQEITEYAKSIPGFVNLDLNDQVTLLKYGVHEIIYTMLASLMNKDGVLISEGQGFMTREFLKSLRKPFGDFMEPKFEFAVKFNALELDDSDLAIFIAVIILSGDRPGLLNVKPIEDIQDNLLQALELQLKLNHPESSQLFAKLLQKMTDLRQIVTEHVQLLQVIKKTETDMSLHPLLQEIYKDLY
In short: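 Read-out: reporter mRNA induction, detected by fluorescence after RT-PCR and capillary electrophoresis. Transiently transfected human HepG2 liver cells carrying a chimeric NR-Gal4 construct were dosed for 24 h; activity was fitted upward relative to DMSO.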

[14] = ATG_NF_kB_CIS: Attagene CIS-FACTORIAL HepG2 Assay for human Nuclear Factor Kappa B (NF-kB) (AID 2282991); conditions: HepG2 Attagene cis-factorial NF-kB reporter mRNA; actives raise or lower the signal
In short: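 Read-out: reporter transcript levels quantified by RT-PCR plus capillary electrophoresis of 6-FAM-labelled, HpaI-cut fragments. Transfected HepG2 cells, 24 h compound exposure, endogenous NF-kB-driven cis element; gain or loss scored versus DMSO.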

[15] = molecular target: Nuclear receptor subfamily 1 group I member 2 (Homo sapiens) (UniProt O75469); test: ATG_PXR_TRANS: Attagene TRANS-FACTORIAL HepG2 Assay for human Pregnane X Receptor (PXR) (AID 2283008; active means hit-call score of the fitted dose curve at least 0.9, where 1 is the maximum)
Nuclear receptor subfamily 1 group I member 2 (Homo sapiens), sequence (O75469 whole entry, looked up, the tested form may be a part): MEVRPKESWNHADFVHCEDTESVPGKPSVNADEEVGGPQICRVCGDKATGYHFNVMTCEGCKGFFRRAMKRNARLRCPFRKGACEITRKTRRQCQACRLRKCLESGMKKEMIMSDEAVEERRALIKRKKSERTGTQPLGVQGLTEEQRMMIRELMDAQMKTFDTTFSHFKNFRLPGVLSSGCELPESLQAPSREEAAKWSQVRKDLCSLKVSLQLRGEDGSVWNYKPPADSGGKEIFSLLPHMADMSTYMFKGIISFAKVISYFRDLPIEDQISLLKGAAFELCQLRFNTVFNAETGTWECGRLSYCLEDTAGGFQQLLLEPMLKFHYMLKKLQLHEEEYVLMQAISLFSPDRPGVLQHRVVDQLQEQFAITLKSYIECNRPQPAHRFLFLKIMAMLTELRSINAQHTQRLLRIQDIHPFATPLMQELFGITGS
In short: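 HepG2 transfected (FuGene 6) with GAL4-UAS reporter units + PXR-Gal4 chimera; dosed 24 h. Total RNA → oligo(dT) RT → PCR → 6-FAM primer extension → HpaI cut → CE. Gain-of-signal vs DMSO.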

[16] = molecular target: human Retinoic Acid Receptor beta (RARb), RARB (gene 5915) (UniProt P10826); test: ATG_RARb_TRANS: Attagene TRANS-FACTORIAL HepG2 Assay for human Retinoic Acid Receptor beta (AID 2283004; active means hit-call score of the fitted dose curve at least 0.9, where 1 is the maximum)
human Retinoic Acid Receptor beta (RARb), RARB (gene 5915), sequence (P10826 whole entry, looked up, the tested form may be a part): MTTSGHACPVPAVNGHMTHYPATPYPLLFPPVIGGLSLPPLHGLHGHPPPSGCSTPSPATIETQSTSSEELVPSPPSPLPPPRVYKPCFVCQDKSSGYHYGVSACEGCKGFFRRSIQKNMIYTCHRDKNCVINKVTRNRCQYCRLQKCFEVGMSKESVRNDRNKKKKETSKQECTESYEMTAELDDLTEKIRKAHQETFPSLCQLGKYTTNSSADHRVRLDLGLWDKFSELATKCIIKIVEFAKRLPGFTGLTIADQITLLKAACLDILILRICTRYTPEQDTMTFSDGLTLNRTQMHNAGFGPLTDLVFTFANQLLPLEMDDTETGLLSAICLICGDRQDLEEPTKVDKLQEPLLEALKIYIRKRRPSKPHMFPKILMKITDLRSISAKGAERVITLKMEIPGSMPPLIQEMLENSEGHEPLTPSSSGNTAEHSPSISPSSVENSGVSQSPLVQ
In short: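 Readout is reporter mRNA induction: RNA reverse-transcribed, PCR-amplified, FAM-labelled, HpaI-cut and resolved by capillary electrophoresis. Transiently transfected HepG2 cells carrying exogenous NR–Gal4 chimeras were dosed for 24 h; activity fitted upward relative to DMSO.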

[17] = molecular target: human Retinoic Acid Receptor gamma (RARg), RARG (gene 5916) (UniProt P13631); test: ATG_RARg_TRANS: Attagene TRANS-FACTORIAL HepG2 Assay for human Retinoic Acid Receptor gamma (RARg) (AID 2283009; active means hit-call score of the fitted dose curve at least 0.9, where 1 is the maximum)
human Retinoic Acid Receptor gamma (RARg), RARG (gene 5916), sequence (P13631 whole entry, looked up, the tested form may be a part): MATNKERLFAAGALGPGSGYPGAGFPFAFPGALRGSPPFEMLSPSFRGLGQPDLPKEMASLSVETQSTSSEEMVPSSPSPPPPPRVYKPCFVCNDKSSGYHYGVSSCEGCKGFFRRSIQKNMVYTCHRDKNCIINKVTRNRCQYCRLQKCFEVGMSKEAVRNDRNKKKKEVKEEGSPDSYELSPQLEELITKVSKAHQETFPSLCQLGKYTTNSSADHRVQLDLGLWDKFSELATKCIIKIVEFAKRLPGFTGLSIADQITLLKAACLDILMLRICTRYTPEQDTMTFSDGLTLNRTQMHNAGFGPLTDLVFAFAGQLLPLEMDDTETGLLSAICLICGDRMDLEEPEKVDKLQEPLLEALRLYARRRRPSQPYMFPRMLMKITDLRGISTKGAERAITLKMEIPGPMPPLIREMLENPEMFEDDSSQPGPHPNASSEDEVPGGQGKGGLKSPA
In short: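 Gain-of-signal relative to DMSO is reported from fluorescent capillary electrophoresis of RT-PCR reporter products. These came from HepG2 cells expressing transfected RARg-GAL4 chimeras with UAS reporters, harvested 24 h after dosing.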

[18] = molecular target: human RAR-related Orphan Receptor beta (RORb), RORB (gene 6096) (UniProt Q92753); test: ATG_RORb_TRANS: Attagene TRANS-FACTORIAL HepG2 Assay for human RAR-related Orphan Receptor beta (RORb) (AID 2283010; active means hit-call score of the fitted dose curve at least 0.9, where 1 is the maximum)
human RAR-related Orphan Receptor beta (RORb), RORB (gene 6096), sequence (Q92753 whole entry, looked up, the tested form may be a part): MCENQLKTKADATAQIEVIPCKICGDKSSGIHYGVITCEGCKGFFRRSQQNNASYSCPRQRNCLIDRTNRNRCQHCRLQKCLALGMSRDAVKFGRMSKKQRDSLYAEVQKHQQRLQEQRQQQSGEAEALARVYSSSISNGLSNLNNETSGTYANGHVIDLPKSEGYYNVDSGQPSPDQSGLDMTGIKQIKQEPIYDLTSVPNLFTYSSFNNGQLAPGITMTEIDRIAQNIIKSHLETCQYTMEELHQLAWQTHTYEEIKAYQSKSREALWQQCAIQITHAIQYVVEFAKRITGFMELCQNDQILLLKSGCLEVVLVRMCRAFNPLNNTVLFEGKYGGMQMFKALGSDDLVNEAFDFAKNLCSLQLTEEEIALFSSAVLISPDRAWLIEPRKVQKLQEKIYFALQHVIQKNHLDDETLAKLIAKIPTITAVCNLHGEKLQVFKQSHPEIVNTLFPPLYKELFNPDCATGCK
In short: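 Multiplexed transcription-factor reporter assay: HepG2 cells transiently carrying NR-Gal4/GAL4-UAS constructs, 24 h treatment, mRNA quantified by RT-PCR plus capillary electrophoresis fluorescence; activity scored as induction over DMSO.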

Measured: AC50

COC(=O)[C@H]1[C@H]2C[C@@H]3c4[nH]c5cc(OC)ccc5c4CCN3C[C@H]2C[C@@H](OC(=O)c2cc(OC)c(OC)c(OC)c2)[C@@H]1OC
active: [2] 45.5 µM | [4] 22.9 µM | [5] 10.4 µM | [6] 23.2 µM | [7] 11.4 µM | [8] 25.7 µM | [12] 16.9 µM
inactive: [1] | [3] | [9] | [10] | [11] | [13]

CSc1ccc(Oc2ccc(S(N)(=O)=O)cc2CN(C)C)cc1C
active: [3] 33 µM | [12] 20 µM | [15] 2.31 µM
not listed: [4] | [9] | [10] | [16] | [17] | [18]
inactive: all other assays above

CC(C)(O)c1ccc(CNC(=O)c2cccnc2Oc2ccc(F)cc2)cc1
active: [2] 40.7 µM | [15] 2.33 µM
not listed: [13] | [14] | [18]
inactive: all other assays above

CC(=O)CC(c1ccccc1)c1c(O)c2ccccc2oc1=O (stereo not given)
active: [2] 27 µM
inactive: [1] | [2] | [3] | [5] | [6] | [7] | [8] | [9] | [11] | [12] | [15] | [18]

O=NO
not listed: [4] | [10] | [13] | [17]
inactive: all other assays above

CCCC[C@H]1CN(CC2CCOCC2)C(=O)OC12CCN(C1(C)CCN(C(=O)c3c(C)ncnc3C)CC1)CC2
not listed: [10] | [13] | [14] | [16] | [17]
inactive: all other assays above

O=C(N[C@@H](c1ccccc1)[C@@H]1CCCCN1)c1cccc(C(F)(F)F)c1Cl
active: [14] 53.2 µM | [2] 9.19 µM | [3] 22.6 µM | [5] 20 µM | [6] 20 µM | [12] 27.6 µM | [15] 5.4 µM
not listed: [4] | [16] | [18]
inactive: all other assays above
